Assay results published in PubChem BioAssay (Tox21).
Records with an inconclusive call do not appear. Where a call stands in place of a potency, no number is given. The source made the active and inactive calls. The call rests on the fitted dose curve.

Assay: Nuclear factor erythroid 2-related factor 2/antioxidant responsive element (Nrf2/ARE) small molecule agonists: luciferase reporter gene qHTS assay in human keratinocytes (AID 1919969); further: nearly all actives have a fitted effect of over 35% in size
Conditions: KeratinoSens HaCaT ARE-luciferase, luminescence, 24 h; series mostly up to 92.4 µM
Potency means the concentration at half of the fitted maximal effect.

CN(C/C=C/c1ccccc1)Cc1cccc2ccccc12
Potency: inactive

O=C1c2ccccc2C(=O)c2c1ccc(O)c2O
Potency: inactive

CCCCCCCC/C=C\CCCCCCCC(=O)NCc1ccc(O)c(OC)c1
Potency: inactive

O=[N+]([O-])C1(Br)COCOC1
Potency: 24.3 µM (active)

CC1(C)O[C@@H]2C[C@H]3[C@@H]4CCC5=CC(=O)C=C[C@]5(C)[C@H]4[C@@H](O)C[C@]3(C)[C@]2(C(=O)CO)O1
Potency: inactive

O=C(c1ccc(F)cc1)C1CCN(CCn2c(=S)[nH]c3ccccc3c2=O)CC1
Potency: 23.7 µM (active)

O=C(/C=C/c1ccc(O)c(O)c1)O[C@@H](C(=O)O)[C@@H](OC(=O)/C=C/c1ccc(O)c(O)c1)C(=O)O
Potency: inactive

CN(C)c1ccc(SC#N)cc1
Potency: 24.3 µM (active)

CCCCC/C(=C\c1ccccc1)CO
Potency: inactive

NC(=S)NC(N)=S
Potency: 13.7 µM (active)

CC1=NN(c2cc(S(=O)(=O)O)ccc2Cl)C(=O)C1N=Nc1ccccc1 (stereo unspecified)
Potency: inactive

C=CC[N+]1([C@H]2C[C@H]3[C@@H]4CC[C@H]5C[C@H](OC(C)=O)[C@@H](N6CCCCC6)C[C@]5(C)[C@H]4CC[C@]3(C)[C@H]2OC(=O)CC)CCCCC1
Potency: inactive

Cc1oc2c(NC(=O)c3c(Cl)cccc3Cl)cccc2c1C(C)(C)O
Potency: inactive

COc1ccccc1OCCNCC(O)COc1cccc2[nH]c3ccccc3c12 (stereo unspecified)
Potency: inactive

C[C@]12CC[C@@H]3c4ccc(O)cc4CC[C@H]3[C@@H]1CC[C@@H]2OC(=O)CCC1CCCC1
Potency: inactive

Cc1c(C(=O)O)c(O)cc2c1C(=O)c1c(O)c([C@@H]3O[C@H](CO)[C@@H](O)[C@H](O)[C@H]3O)c(O)c(O)c1C2=O
Potency: inactive

CCCCOC(=O)c1ccccc1C(=O)OCC(CC)CCCC (stereo unspecified)
Potency: 43.3 µM (active)

C(=C(c1ccccc1)c1ccccc1)c1ccccc1
Potency: 27.3 µM (active)

CCCCC/C=C\C=C\C(=O)OCC
Potency: 25.4 µM (active)

C=CCN1C[C@H](C(=O)N(CCCN(C)C)C(=O)NCC)C[C@@H]2c3cccc4[nH]cc(c34)C[C@H]21
Potency: inactive

C=CC(=C)CCC=C(C)C
Potency: 68.6 µM (active)

COc1cc([N+](=O)[O-])ccc1N
Potency: inactive

Cc1ccc(O)c(N)c1
Potency: 24.4 µM (active)

CCCCN(CCCC)CC(O)c1cc(Cl)cc2c1-c1ccc(Cl)cc1/C2=C/c1ccc(Cl)cc1 (stereo unspecified)
Potency: inactive

CNCCCC1c2ccccc2C=Cc2ccccc21
Potency: inactive

CCC(=O)OCCc1ccccc1
Potency: inactive

O=S(=O)(O)c1cc(S(=O)(=O)O)c2c(N=Nc3ccccc3)c(O)ccc2c1
Potency: inactive

C=Cc1ccc(S(=O)(=O)O)cc1
Potency: inactive

CCc1cc(C(C)(C)C)c(O)c(C(C)(C)C)c1
Potency: 34.7 µM (active)

CCCCCCCC/C=C/CCCCCCCC1=NCCN1CCO
Potency: inactive

Cc1ccc(N=Nc2c(O)c(C(=O)O)cc3ccccc23)c(S(=O)(=O)O)c1
Potency: inactive

CC(C)=CCC[C@](C)(O)[C@@H]1CC=C(C)CC1
Potency: 54.5 µM (active)

O=[N+]([O-])c1ccc(NCCO)c(OCCO)c1
Potency: inactive

Cc1cc2nc3c(=O)[nH]c(=O)nc-3n(C[C@H](O)[C@H](O)[C@H](O)CO)c2cc1C
Potency: inactive

OCCN1CCN(CC/C=C2/c3ccccc3Sc3ccc(C(F)(F)F)cc32)CC1
Potency: inactive

CCCN(CCc1cccs1)[C@H]1CCc2c(O)cccc2C1
Potency: inactive
